Source: PubChem BioAssay AID1851 (National Center for Advancing Translational Sciences (NCATS), 2009)
Several values for one entry are separate records, joined by “and”; a condition that tells them apart may be missing. Equal values may be shown once. About 5,100 (32%) of roughly 16,000 compounds were called active. Roughly 25% stayed inconclusive and do not appear here. The call rests on the fitted dose curve; in most records, active means well fitted curve in the direction sought with a large enough effect; inconclusive means small, poorly fitted or top-dose-only effect, or effect the other way; inactive means no such curve, though single readings can be large or run the other way. Some of the results follow.

These compounds were tested against Cytochrome P450 3A4 (Homo sapiens) (UniProt P08684) (assay: Cytochrome panel assay with activity outcomes). Settings: recombinant CYP, pro-luciferin dealkylation, luminescence, p450-cyp3a4; series mostly up to 57.1 µM; activity, negative = inhibition: at the top concentration.
On the % scale 0 is the no-effect control and ±100 the full control effect.

Sequence of Cytochrome P450 3A4 (Homo sapiens) (P08684 whole entry, looked up): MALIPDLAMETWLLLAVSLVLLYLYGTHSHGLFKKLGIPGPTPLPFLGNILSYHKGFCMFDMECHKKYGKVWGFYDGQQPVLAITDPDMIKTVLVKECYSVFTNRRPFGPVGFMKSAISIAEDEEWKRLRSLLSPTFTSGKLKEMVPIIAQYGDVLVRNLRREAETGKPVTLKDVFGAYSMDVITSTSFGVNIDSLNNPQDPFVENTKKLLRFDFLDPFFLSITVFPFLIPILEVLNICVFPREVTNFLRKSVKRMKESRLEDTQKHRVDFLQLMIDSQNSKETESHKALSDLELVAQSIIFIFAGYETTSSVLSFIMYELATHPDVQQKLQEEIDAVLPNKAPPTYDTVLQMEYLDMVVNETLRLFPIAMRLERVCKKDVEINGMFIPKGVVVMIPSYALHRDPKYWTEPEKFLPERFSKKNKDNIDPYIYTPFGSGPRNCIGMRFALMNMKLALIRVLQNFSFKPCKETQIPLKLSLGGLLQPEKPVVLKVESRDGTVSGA

| SMILES | activity, negative = inhibition | AC50 |
| --- | --- | --- |
| O=C(O)[C@@H]1C[C@@H](C(=O)O)N1 | -3.82% (inactive) |  |
| O=[N+]([O-])c1ccc(N2CCCCC2)c(Cl)c1N1CCCCC1 | -20.1% (inactive) |  |
| COc1cc(C=O)ccc1OCCOCCOc1ccccc1Cl | -2.53% [at 2.29 µM] (inactive) |  |
| CC(C)(N=NC(C)(C)C(=N)N)C(=N)N | -6.94% [at 11.4 µM] (inactive) |  |
| O=C(NC(=S)Nc1cccc(Cl)c1N1CCCC1)c1ccc(-c2cccc([N+](=O)[O-])c2)o1 |  | 4.47 µM (active) |
| C[N+]1(C)CCc2cc3c(cc2[C@@H]1[C@@H]1C(=O)Oc2c1ccc1c2OCO1)OCO3 |  | 12.6 µM (active) and 15.8 µM (active) |
| CCOc1ccc(C(CC(=O)O)NC(=O)COc2ccccc2)cc1 (centres undefined) | -1.92% (inactive) |  |
| COc1ccccc1CNc1nc(-c2ccc(N(C)C)cc2)nc2ccccc12 |  | 3.16 µM (active) |
| Cc1cc(NC(=O)COc2ccc(Cl)cc2Cl)n(-c2ccccc2)n1 | -28.2% [at 11.4 µM] (inactive) |  |
| COc1ccc(Oc2ncc3nc(C)c(=O)n(Cc4cccs4)c3n2)cc1 |  | 3.16 µM (active) |
| Cc1cc(=O)[nH]c(-n2[nH]c3c(c2=O)CCCC3)n1 | -8.37% (inactive) |  |
| CC1(C)N=C(N)N=C(N)N1c1cccc(OCc2cccc([N+](=O)[O-])c2)c1 | -3.23% [at 11.4 µM] (inactive) |  |
| Cc1ccc(NC(=O)c2c(C(F)(F)F)nn(C)c2SCc2cccc(C(F)(F)F)c2)cc1C |  | 3.16 µM (active) |
| CCOC(=O)C1CCN(C(=O)C2CCN(c3nc4ccc(OC)cc4s3)CC2)CC1 | 18.5% (inactive) |  |
| c1ccc2c(c1)ncn2Cc1nnc2sc(-c3ccc4c(c3)OCO4)nn12 |  | 2.24 µM (active) |
| C/C(CC(=O)NCCCN1CCOCC1)=N\NC(=O)COc1ccc(Cl)cc1 |  | 15.8 µM (active) |
| C/C(CC(=O)NCc1ccco1)=N\NC(=O)Cc1cccc2ccccc12 | -8.55% [at 2.29 µM] (inactive) |  |
| Cc1c(O)c(=O)n(-c2ccccc2)n1C | -20.9% [at 25.6 µM] (inactive) |  |
| O=C1CCCC=C1[C@@H](O)C1CCCCC1 | -18.7% [at 11.4 µM] (inactive) |  |
| CCN1C(=O)[C@H]2[C@H]3[C@H](O)[C@H](O)C/C(=N/NC(=O)OCc4ccccc4)[C@H]3CC[C@@H]2C1=O | -12.4% [at 11.4 µM] (inactive) |  |
| Cc1ccccc1C(=O)Nc1ccc(C(=O)NNC(=O)CCCOc2ccc(Cl)cc2Cl)cc1 | -18.9% [at 2.29 µM] (inactive) |  |
| O=C1CC2(CCCC2)CC(=O)N1CCCCNC[C@H]1COc2ccccc2O1 |  | 0.631 µM (active) |

| SMILES | activity, negative = inhibition | AC50 |
| --- | --- | --- |
| O=C(Nc1cc2ccccc2oc1=O)C1CCCCC1 | 10.7% [at 2.29 µM] (inactive) |  |
| O=C(c1ccco1)N1CCC2(CC1)CN(c1cccc(-c3ccccc3)c1)C2 | -14.6% (inactive) |  |
| CC(C)=CC(=O)Nc1nnc(C(C)C)s1 | 15.7% [at 2.29 µM] (inactive) |  |
| O=C1C2=C(NC(=S)NC2c2ccc(Cl)cc2)NC(c2ccc(Cl)cc2)N1c1ccc(Cl)cc1 (centres undefined) |  | 2.82 µM (active) |
| COc1ccc(-c2noc(N(C)CC(=O)Nc3cccc(C(F)(F)F)c3)n2)cc1 |  | 12.6 µM (active) |
| COc1ccccc1CCn1c(=O)c(-c2ccc(F)c(F)c2)nc2cncnc21 |  | 3.16 µM (active) |
| Cc1nc(NC(=O)c2ccccc2)sc1-c1csc(Nc2ccc(Cl)cc2)n1 | 3.11% [at 2.29 µM] (inactive) |  |
| BrC(c1cccc2ccccc12)c1cccc2ccccc12 | -10.7% [at 11.4 µM] (inactive) |  |
| CC(=O)Nc1nnc(S(N)(=O)=O)s1 | -10.2% [at 25.6 µM] (inactive) |  |
| CCc1ccc(NC(=O)c2cc(C(C)C)on2)cc1 | -3.41% (inactive) |  |
| O=C(Nc1cccc2ccccc12)c1cn(-c2ccccc2)nc1-c1cccs1 |  | 7.94 µM (active) |
| O=C(Nc1cccc(Cl)c1Cl)c1snnc1-c1ccccc1 | 13.9% (inactive) |  |
| CNc1ncnc2c1ncn2[C@@H]1O[C@@H](CO)[C@H](O)[C@@H]1O | -11.5% (inactive) |  |
| COc1ccc(OCc2nnc(SCC(=O)N3c4ccccc4Sc4ccc(Cl)cc43)o2)cc1 |  | 3.55 µM (active) |
| COc1ccc2nc3c(c([Si](C)(C)C(C)(C)C)c2c1)Cn1c-3cccc1=O |  | 1.58 µM (active) |
| COC(=O)C1=C(CSc2nncn2C)NC(=O)NC1c1ccc(F)cc1 (centres undefined) | -6.15% (inactive) |  |
| CC1CCCC(NC(=O)c2n[nH]c(=O)c3ccccc23)C1C (centres undefined) |  | 12.6 µM (active) |
| O=C(CSc1nccn1-c1ccccc1)c1ccc(Cl)cc1 |  | 10 µM (active) |
| O=C(c1cccc(F)c1)N1CCC2(CCCN(Cc3cc(C(F)(F)F)cc(C(F)(F)F)c3)C2)CC1 |  | 10 µM (active) |
| CS(=O)(=O)N1CCN(c2ccc(C(=O)NC3C4CC5CC(C4)CC3C5)cc2[N+](=O)[O-])CC1 (centres undefined) | -25.7% (inactive) |  |
| Cc1cc(O)c(C(C)C)cc1C1(c2cc(C(C)C)c(O)cc2C)OC(=O)c2ccccc21 |  | 1.58 µM (active) |
| O=C(Nc1ccccc1)C(Cc1ccccc1)NC(=O)C12CC3CC(CC(C3)C1)C2 (centres undefined) | -5.95% (inactive) |  |
